Here are results for 90 compounds from PMC4336329 (PLoS ONE, 2015).

The whole screen tested about 310,000 compounds, of which about 14,000 (4.5%) showed an effect of 50% or more. The effect is printed as a negative number. The sample holds strong results, similar compounds and a random draw of the others, so the mix is not that of the screen.
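Also: peak tail current of the secondary pulse compared with the same well before compound.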

The target in the experiment is human ether-à-go-go-related gene (hERG) potassium channel (human, UniProt Q12809). The experiment in a line: primary screen, population patch clamp on CHO cells stably expressing hERG; higher = less effect of the substance. How it is done: Briefly, Chinese hamster ovary (CHO) cells stably expressing the hERG channel were dislodged from tissue culture flasks and dispensed into PPC plates. […] During the recording, background leak currents were estimated by a 100 ms step to -80 mV from an initial holding potential of -70 mV and subtracted from the subsequent current measurement. The campaign was conducted in two phases using slight differences in recording protocol. In the first phase, the initial voltage pulse used a 100 ms step to -30 mV from a holding potential of -70 mV, a 2 s conditioning step to +25 mV, and a 2 s test step to -30 mV. During the second phase of the screen, the potential during the conditioning step was raised to +45 mV. In both phases of the campaign, a secondary voltage pulse was applied using the same parameters as the second phase initial pulse. The initial and secondary pulses were applied in the absence of compound, and upon application of 1 μM and 10 μM test concentrations. […]
human ether-à-go-go-related gene (hERG) potassium channel, sequence (Q12809 whole entry, looked up): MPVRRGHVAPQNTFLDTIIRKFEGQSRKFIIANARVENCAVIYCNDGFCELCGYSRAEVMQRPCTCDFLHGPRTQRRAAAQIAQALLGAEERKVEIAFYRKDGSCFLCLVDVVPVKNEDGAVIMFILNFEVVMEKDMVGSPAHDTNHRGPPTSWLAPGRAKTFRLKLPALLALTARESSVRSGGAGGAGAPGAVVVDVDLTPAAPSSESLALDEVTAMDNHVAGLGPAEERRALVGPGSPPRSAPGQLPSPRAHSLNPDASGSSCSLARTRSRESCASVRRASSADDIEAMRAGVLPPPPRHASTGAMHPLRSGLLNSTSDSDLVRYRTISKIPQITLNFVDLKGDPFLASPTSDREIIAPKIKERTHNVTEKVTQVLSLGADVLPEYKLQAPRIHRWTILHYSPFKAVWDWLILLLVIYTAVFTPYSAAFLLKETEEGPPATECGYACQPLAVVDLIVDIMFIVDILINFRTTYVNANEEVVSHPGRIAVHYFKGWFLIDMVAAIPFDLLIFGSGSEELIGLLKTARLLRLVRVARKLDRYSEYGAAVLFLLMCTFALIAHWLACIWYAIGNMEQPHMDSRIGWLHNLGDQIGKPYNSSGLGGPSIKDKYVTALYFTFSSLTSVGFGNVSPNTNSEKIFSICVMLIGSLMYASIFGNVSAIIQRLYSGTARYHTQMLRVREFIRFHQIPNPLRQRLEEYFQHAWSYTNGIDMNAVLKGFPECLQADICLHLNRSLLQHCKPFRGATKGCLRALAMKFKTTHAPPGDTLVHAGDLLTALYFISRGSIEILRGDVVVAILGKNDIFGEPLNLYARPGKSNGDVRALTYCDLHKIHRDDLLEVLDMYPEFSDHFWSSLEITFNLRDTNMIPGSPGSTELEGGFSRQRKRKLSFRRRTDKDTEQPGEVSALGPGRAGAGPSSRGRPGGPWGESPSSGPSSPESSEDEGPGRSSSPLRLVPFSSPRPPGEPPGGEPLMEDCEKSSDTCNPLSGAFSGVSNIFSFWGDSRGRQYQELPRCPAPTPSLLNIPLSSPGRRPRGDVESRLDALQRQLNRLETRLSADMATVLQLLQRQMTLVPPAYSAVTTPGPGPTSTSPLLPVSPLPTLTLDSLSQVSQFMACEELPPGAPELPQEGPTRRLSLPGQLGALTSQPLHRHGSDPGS
For `O=C(CCN1CCN(C(=O)c2ccco2)CC1)Nc1ccc(F)cc1`, the “hERG current change (%, negative = inhibition) at 10uM” value is recorded as -22.4%. To `O=C(O)C(=O)O.c1ccc(CN2CCN(CCOCCOc3cccc4ccccc34)CC2)cc1` belongs -43.3%; to `Cc1ccc(OCC(=O)Nc2ccc(S(=O)(=O)N3CCCC3)cc2)cc1`, 15.5%. On to `CCn1c(SCC(=O)N=Nc2c(O)[nH]c3ccccc23)nc2ccccc21`, for which the “hERG current change (%, negative = inhibition) at 10uM” value is reported as -11.9%. To `Cc1ccc2[nH]c3c(=O)n(CC(=O)NCc4ccco4)ncc3c2c1` belongs 21.9%; to `Cc1cc(C(c2nnnn2Cc2ccccc2)N2CCOCC2)c(C)n1-c1ccc2c(c1)OCO2` (stereo not drawn), -32.1%; to `Cn1c(CO)cnc1SCc1ccc(Cl)cc1`, 0.94%. To `CCOc1ccc(Oc2ccc(C(F)(F)F)cc2NC(=O)C2=COCCO2)cc1` belongs 13.6%; to `C=CCn1c(SCc2ccc(C(=O)OC)cc2)nnc1-c1sc(N)nc1C`, -8.5%; to `COc1ccc(CNC(=O)COC(=O)c2[nH]c(C)c(C(C)=O)c2C)cc1OC`, 1.28%. For `O=C(CCCn1cc([N+](=O)[O-])cn1)Nc1ccc2c(c1)OCO2`, the “hERG current change (%, negative = inhibition) at 10uM” value is reported as 4.52%. To `CCOc1ccc(NC(=O)CSc2nc3ccccc3c(=O)n2CCCC(=O)NCC2CCCO2)cc1` (stereo not drawn) belongs 3.34%; to `COc1ccc(N2CCN(C(=O)COc3ccc4c(C)cc(=O)oc4c3C)CC2)cc1`, 20.6%; to `COc1cccc(NC(=O)Cn2cc(C(=O)C3CC3)c3ccccc32)c1`, 0.319%. To `CC1(C)NC(=O)N(CC(=O)O)C1=O` belongs 18%; to `C=C(C)C1CC=C(C)/C(=N/NC(=O)COc2cccc3ccccc23)C1` (stereo not drawn), 10.9%. To `CCN(CC)C(=O)C1CCCN(C(=O)Nc2ccc(NC(=O)N3CCCC(C(=O)N(CC)CC)C3)cc2)C1` (stereo not drawn) belongs -11.5%; to `Cc1cc(C)n(C(=O)COc2ccccc2C)n1`, -3.33%; to `O=C(N[C@@H]1CCC(=O)N(CC[C@H](Sc2ccc(Br)cc2)c2ccccc2)CC1)OCc1ccccc1`, 0.417%. Take `Cc1ccccc1C(=O)N1CCN(c2ncnc3c2cnn3-c2ccccc2)CC1`: the “hERG current change (%, negative = inhibition) at 10uM” value is -9.76%. To `OCc1ccccc1OCCCOc1cccc2cccnc12` belongs -3.4%; to `O=C(OCC(=O)N(Cc1ccccc1)Cc1ccccc1)c1ccccc1NCCO`, -15.4%; to `Cc1cccc(NC(=S)NCCC(c2ccccc2)c2ccccc2)c1`, 12%. To `COc1ccccc1C1NC(=O)NC(C)=C1C(=O)OC1CCCCC1` (stereo not drawn) belongs 6.66%. To `Cc1cc(C)c(NC(=O)CNC(=O)c2ccc(-n3cncn3)c([N+](=O)[O-])c2)c(C)c1` belongs -12.8%.

Turning to `O=C(Nc1cccnc1)c1cc(S(=O)(=O)N2CCOCC2)ccc1Br`, the “hERG current change (%, negative = inhibition) at 10uM” value is reported as -35.8%. Take `Cc1ccc2nc(N(CCN(C)C)C(=O)C3=COCCO3)sc2c1.Cl`: the “hERG current change (%, negative = inhibition) at 10uM” value is -44.1%. To `CCc1nc2c(n1O)CCc1nonc1-2` belongs 4.58%; to `NS(=O)(=O)c1c(Sc2ccccc2C(=O)O)ccc2ccccc12`, 28.4%. To `COc1ccc(CN(C)C(=O)c2ccccc2Sc2ccccc2C#N)c(OC)c1` belongs 0.887%; to `CCN1CCN(c2ccc(S(=O)(=O)N3CCCCC3)cc2NC(=O)c2cccc(F)c2)CC1`, -34.6%; to `O=C(NCc1ccccc1)C12CN(Cc3ccccc3)CC1C(c1cccc([N+](=O)[O-])c1)=NO2` (stereo not drawn), -14.6%. In the case of `C=CCOc1ccccc1CN1CCN(CCc2ccccc2)C(CCO)C1` (stereo not drawn), the “hERG current change (%, negative = inhibition) at 10uM” value is -59.4%. For `Cc1cc2nc(C3CCN(CC4COc5ccccc5O4)CC3)[nH]c2cc1C` (stereo not drawn), the “hERG current change (%, negative = inhibition) at 10uM” value is reported as -73.9%. For `COC(=O)c1ccc(N2CCN(S(=O)(=O)c3c(C)cc(C)cc3C)CC2)c([N+](=O)[O-])c1`, the “hERG current change (%, negative = inhibition) at 10uM” value is given as 21.4%. To `CCOc1ccc(C2c3[nH]c4ccccc4c3CCN2Cc2cn(CC)nc2C)cc1` (stereo not drawn) belongs -63.6%. To `COc1ccc(-c2cc(C)no2)cc1S(=O)(=O)N1CCN(C(=O)c2ccco2)CC1` belongs -6.28%. Take `O=[N+]([O-])c1ccc(OCC(O)CNCCNc2nccc(C(F)(F)F)n2)cc1` (stereo not drawn): the “hERG current change (%, negative = inhibition) at 10uM” value is on record as -79.2%.

With `CCN(CC(=O)NCc1ccc(F)cc1)C(=O)/C=C/c1ccc(OC)cc1`, the “hERG current change (%, negative = inhibition) at 10uM” value is -48%.

`COc1ccc2c(c1)c1nc3ccccc3nc1n2Cc1ccc(OC(C)C)c(OC)c1`: the “hERG current change (%, negative = inhibition) at 10uM” value stood at -0.905%. Consider `CC(C)(C)c1cc(CN2CCC(O)CC2)cc(C(C)(C)C)c1O`, for which the “hERG current change (%, negative = inhibition) at 10uM” value is reported as -70.1%. For `CCOC(=O)C1CCN(C(=S)NC2CC3C=CC2C3)CC1` (stereo not drawn), the “hERG current change (%, negative = inhibition) at 10uM” value was -54.3%. To `COc1ccc(C)cc1NC(=O)c1ccc(NC(=O)CC2SC(N3CCCC3)=NC2=O)cc1` (stereo not drawn) belongs 18.2%. Regarding `CCOC(=O)CN1CC23C=CC(O2)C(C(=O)Nc2ccc(C(C)=O)cc2)C3C1=O` (stereo not drawn), the “hERG current change (%, negative = inhibition) at 10uM” value is given as 4.98%.

As for `CN(CCOc1ccccc1)C(=O)C1CCC(=O)N(CCc2ccc(Cl)cc2)C1` (stereo not drawn), the “hERG current change (%, negative = inhibition) at 10uM” value is listed as -84.9%. To `CC(c1nnc(SCC(=O)NC(=O)NCc2ccco2)n1-c1ccc(Cl)cc1)N(C)C` (stereo not drawn) belongs -8.66%. To `C=CCn1c(=N)n(CC(O)c2ccco2)c2ccccc21.Cl` (stereo not drawn) belongs -23.1%; to `O=C(C1CCCN(S(=O)(=O)c2ccc(Cl)cc2)C1)N(Cc1cccs1)C1CC1` (stereo not drawn), -63%; to `O=C(NCCN1CCOCC1)Nc1ccccc1`, -6.63%. Take `Cc1cc(-c2ccccc2)nc(SCc2ccc(C(=O)O)o2)n1`: the “hERG current change (%, negative = inhibition) at 10uM” value stood at -3.89%. To `CCc1nnc(NC(=O)CSC(=S)N2CCOCC2)s1` belongs 14.6%; to `O=C(NCCN1CCOCC1)/C(=C/c1ccc(F)cc1)NC(=O)c1ccccc1`, -67.8%. On to `CC(C)(C)C(=O)Nc1sc2c(c1C#N)CCCCC2`, for which the “hERG current change (%, negative = inhibition) at 10uM” value worked out at 2.28%. With `CC(C)C[C@@H](CO)N1CCN(CCc2ccccc2)CCC1=O`, the “hERG current change (%, negative = inhibition) at 10uM” value was -23%. Regarding `Cc1cccc(C(=O)NC(C)c2ccc(-n3ccnc3)cc2)c1C` (stereo not drawn), the “hERG current change (%, negative = inhibition) at 10uM” value is listed as -42.2%.

As to `O=C(N/C(=C\c1cccs1)C(=O)N1CCOCC1)c1ccco1`, the “hERG current change (%, negative = inhibition) at 10uM” value is listed as 0.17%. To `CCCCCOc1ccc(CSCCNC(=S)Nc2ccccc2)cc1` belongs -5.94%. To `CCOC(=O)c1cc2sccc2n1CCCN1C(=O)c2ccccc2C1=O` belongs 6.01%; to `CCCN(CCC)CC(O)CN(c1cc([N+](=O)[O-])ccc1OC)S(=O)(=O)c1ccccc1.Cl` (stereo not drawn), -60.4%; to `CCn1c(CNc2ccc(F)cc2)nnc1SCCN1CCCCC1`, -12.1%. For `Cc1cccc(N(Cc2ccccc2)C(=O)c2ccc(F)c(S(=O)(=O)N3CCOCC3)c2)c1`, the “hERG current change (%, negative = inhibition) at 10uM” value is on record as -50.5%. To `C=CCn1c(SC2CCOC2=O)nc2sc(C)c(C)c2c1=O` (stereo not drawn) belongs -11.2%. As to `CCN1/C(=C/c2ccc3cccc(C)c3[n+]2CC)Sc2ccccc21.[I-]`, the “hERG current change (%, negative = inhibition) at 10uM” value was -75%. For the compound `CCc1[nH]nc(C(=O)N2CCCC(N3CCN(c4ccccc4C)CC3)C2)c1C` (stereo not drawn), the “hERG current change (%, negative = inhibition) at 10uM” value is -23.8%.

Take `NC(=O)CN1C(=O)C(=O)N(Cc2ccccc2Cl)C1=O`: the “hERG current change (%, negative = inhibition) at 10uM” value is on record as 8.45%. For `O=C(NC1CCN(C(=O)c2cccs2)CC1)c1ccccc1`, the “hERG current change (%, negative = inhibition) at 10uM” value is reported as -19.3%.

Regarding `O=C(CCC(F)(F)F)N1CCCC(CO)(CCc2ccccc2)C1` (stereo not drawn), the “hERG current change (%, negative = inhibition) at 10uM” value is given as -13.5%.

For the compound `CC(C)c1cc(CN2CCN(Cc3ccc(F)c(F)c3)C(CCO)C2)[nH]n1` (stereo not drawn), the “hERG current change (%, negative = inhibition) at 10uM” value was -52.4%. To `O=C(NC1CCCN(c2ccc(C(F)(F)F)cn2)C1)c1ccncc1` (stereo not drawn) belongs -69.2%; to `CCN(C(=O)c1cc2c(=O)n3ccccc3nc2n1C)C1CCCCC1`, 6.65%; to `Cc1ccc(CNC(=O)CN2CCN(Cc3ccc(C)cc3)C2=O)cc1`, -26.5%. To `C=CCN(C(=O)CCC(=O)Nc1cc(C)on1)C(C(=O)NC1CCCC1)c1ccc(Cl)cc1` (stereo not drawn) belongs -56.3%; to `Cn1c(SCc2cc(=O)n3cc(Br)ccc3n2)nnc1C1COc2ccccc2O1` (stereo not drawn), -72%; to `CCCN(CCC)CCCNC(=S)Nc1ccc2nc3n(c(=O)c2c1)CCCCC3`, 6.36%. Consider `C/C(CC(=O)NCc1ccc(Cl)cc1)=N\NC(=O)COc1ccc(C)cc1Br`, for which the “hERG current change (%, negative = inhibition) at 10uM” value stood at -33.1%. To `Cc1cc(S(=O)(=O)N2CCN(c3c(C)cccc3C)CC2)ccc1F` belongs -4.1%; to `COc1ccc(S(=O)(=O)N2CCN(Cc3ccc(Cl)cc3)CC2)cc1`, -10.8%. To `COc1ccc(CCNC(=O)c2cn3ccc(C)cc3n2)cc1OC` belongs 1.66%. To `CCOCC(=O)N1CCN(c2ccc(F)cc2)CC1` belongs -15.9%; to `O=C(Nc1ccccn1)C(F)(F)C(F)(F)C(F)(F)C(F)(F)C(=O)Nc1ccccn1`, -18%; to `COc1ccc(S(=O)(=O)N2CCCN(Cc3cccc(F)c3)CC2)cc1`, -44.6%.

On to `Cc1ccc(-c2nc(NC(=O)CSc3nnc4scc(-c5ccccc5)n34)ns2)cc1`, for which the “hERG current change (%, negative = inhibition) at 10uM” value is recorded as -1.19%.

Take `CC(=O)N1CCN(CC(C)(C)NS(=O)(=O)c2ccc(C)cc2)CC1`: the “hERG current change (%, negative = inhibition) at 10uM” value was 7.76%. To `S=C1SCN(Cc2cccnc2)CN1Cc1ccccc1` belongs -54.7%; to `CCOC(=O)C1CCN(C(=O)C2CCCN(S(=O)(=O)c3ccc(OC)c(Cl)c3)C2)CC1` (stereo not drawn), -67.2%; to `CC1(C)C(=O)Nc2ccccc2N1C(=O)COC(=O)CSc1ccc(Cl)cc1`, 18.3%. To `O=S(=O)(c1ccsc1)N1CC=C(c2ccccc2)CC1` belongs 15.7%; to `CCC(CC)N1CCN(CCc2ccccc2)C(CCO)C1` (stereo not drawn), -19%. Turning to `CCOc1ccc(CC(=O)NCC2(N3CCCCC3)CCCCC2)cc1`, the “hERG current change (%, negative = inhibition) at 10uM” value is reported as -17%. To `Cl.Clc1ccc2nc3c(c(-c4ccccc4)c2c1)CNCC3` belongs -37.3%.
